# About 410 targets per protein were measured; listed, in parts, are those with the strongest signals and a random draw of the rest.
# Assays:
# Experiment in all cases: glycan array binding signal (z-score within array); higher = stronger binding
# Settings in all cases: glycan notation: IUPAC condensed, linker removed
# [1] = target: GalNAc(b1-3)Gal(a1-4)Gal(b1-4)GlcNAc
# Method in brief: (§1)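 Arrays were curated from the Consortium for Functional Glycomics database, 3228 in total, and kept only where the protein sequence was available. Binding is expressed as a within-array Z-score. This score was averaged across arrays of the same protein sequence at different concentrations or buffers and across linkers, and negative values can be read as non-binding.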
# [2] = target: GalNAc(b1-3)Gal(a1-4)Gal(b1-4)GlcNAc(b1-3)Gal(b1-4)Glc
# Method in brief: as §1
# [3] = target: GalNAc6S(b1-4)GlcNAc
# Method in brief: as §1
# [4] = target: GlcNAc(a1-4)Gal(b1-4)GlcNAc
# Method in brief: as §1
# [5] = target: GlcNAc(b1-2)[GlcNAc(b1-4)]Man(a1-3)[GlcNAc(b1-4)][GlcNAc(b1-2)Man(a1-6)]Man(b1-4)GlcNAc(b1-4)GlcNAc
# Method in brief: as §1
# [6] = target: GlcNAc(b1-3)Gal(b1-4)GlcNAc(b1-3)Gal(b1-4)GlcNAc(b1-2)[GlcNAc(b1-3)Gal(b1-4)GlcNAc(b1-3)Gal(b1-4)GlcNAc(b1-6)]Man(a1-6)[GlcNAc(b1-3)Gal(b1-4)GlcNAc(b1-3)Gal(b1-4)GlcNAc(b1-2)Man(a1-3)]Man(b1-4)GlcNAc(b1-4)[Fuc(a1-6)]GlcNAc
# Method in brief: as §1
# [7] = target: GlcNAc(b1-3)Gal(b1-4)GlcNAc(b1-3)Gal(b1-4)GlcNAc(b1-3)Gal(b1-4)GlcNAc(b1-2)Man(a1-3)[GlcNAc(b1-3)Gal(b1-4)GlcNAc(b1-3)Gal(b1-4)GlcNAc(b1-3)Gal(b1-4)GlcNAc(b1-2)Man(a1-6)]Man(b1-4)GlcNAc(b1-4)[Fuc(a1-6)]GlcNAc
# Method in brief: as §1
# [8] = target: GlcNAc(b1-3)Gal(b1-4)GlcNAc(b1-3)Gal(b1-4)GlcNAc(b1-3)Gal(b1-4)GlcNAc(b1-3)Gal(b1-4)GlcNAc(b1-2)Man(a1-3)[GlcNAc(b1-3)Gal(b1-4)GlcNAc(b1-3)Gal(b1-4)GlcNAc(b1-3)Gal(b1-4)GlcNAc(b1-3)Gal(b1-4)GlcNAc(b1-2)Man(a1-6)]Man(b1-4)GlcNAc(b1-4)[Fuc(a1-6)]GlcNAc
# Method in brief: as §1
# [9] = target: GlcNAc(b1-3)Gal(b1-4)GlcNAc(b1-6)[Gal(b1-3)]GalNAc
# Method in brief: as §1
# [10] = target: GlcNAc(b1-3)GalNAc
# Method in brief: as §1
# [11] = target: GlcNAc(b1-6)GalNAc
# Method in brief: as §1
# [12] = target: Kdn(a2-3)Gal(b1-4)GlcNAc
# Method in brief: as §1
# [13] = target: Man(a1-2)Man(a1-3)[Man(a1-2)Man(a1-6)]Man
# Method in brief: as §1
# [14] = target: Neu5Ac(a2-3)Gal(b1-3)GalNAc(b1-4)[Neu5Ac(a2-8)Neu5Ac(a2-3)]Gal(b1-4)Glc
# Method in brief: as §1
# [15] = target: Neu5Ac(a2-3)Gal(b1-3)GlcNAc(b1-6)GalNAc
# Method in brief: as §1
# [16] = target: Neu5Ac(a2-3)Gal(b1-4)GlcNAc(b1-3)Gal(b1-4)GlcNAc(b1-2)Man(a1-3)[Neu5Ac(a2-3)Gal(b1-4)GlcNAc(b1-3)Gal(b1-4)GlcNAc(b1-2)Man(a1-6)]Man(b1-4)GlcNAc(b1-4)GlcNAc
# Method in brief: as §1
# [17] = target: Neu5Ac(a2-3)Gal(b1-4)GlcNAc(b1-3)Gal(b1-4)GlcNAc(b1-6)[Gal(b1-3)]GalNAc
# Method in brief: as §1
# [18] = target: Neu5Ac(a2-3)Gal(b1-4)GlcNAc(b1-6)GalNAc
# Method in brief: as §1
# [19] = target: Neu5Ac(a2-3)Gal(b1-4)GlcNAc(b1-6)[Gal(b1-3)]GalNAc
# Method in brief: as §1
# [20] = target: Neu5Ac(a2-3)Gal(b1-4)[Fuc(a1-3)]GlcNAc6S
# Method in brief: as §1
# [21] = target: Neu5Ac(a2-3)GalNAc
# Method in brief: as §1
# [22] = target: Neu5Ac(a2-6)Gal(b1-4)GlcNAc(b1-2)Man
# Method in brief: as §1
# [23] = target: Neu5Ac(a2-6)Gal(b1-4)GlcNAc(b1-2)Man(a1-3)[GlcNAc(b1-2)Man(a1-6)]Man(b1-4)GlcNAc(b1-4)GlcNAc
# Method in brief: as §1
# [24] = target: Neu5Ac(a2-6)Gal(b1-4)GlcNAc(b1-2)Man(a1-6)[GlcNAc(b1-2)Man(a1-3)]Man(b1-4)GlcNAc(b1-4)GlcNAc
# Method in brief: as §1
# [25] = target: Neu5Ac(a2-8)Neu5Ac(a2-3)[Gal(b1-3)GalNAc(b1-4)]Gal(b1-4)Glc
# Method in brief: as §1
# [26] = target: Neu5Gc(a2-3)Gal(b1-3)GlcNAc
# Method in brief: as §1
# [27] = target: Neu5Gc(a2-8)Neu5Gc(a2-3)Gal(b1-4)GlcNAc
# Method in brief: as §1
# [28] = target: Neu5Gc(a2-8)Neu5Gc(a2-6)Gal(b1-4)GlcNAc
# Method in brief: as §1
binder,measurement,setting,value
DC-ASGPR L+GEE (Homo sapiens) (protein) MTRTYENFQYLENKVKVQGFKNGPLPLQSLLQRLRSGPCHLLLSLGLGLLLLVIICVVGFQNSKFQRDLVTLRTDFSNFTSNTVAEIQALTSQGSSLEETIASLKAEVEGFKQERQAGVSELQEHTTQKAHLGHCPHCPSVCVPVHSEMLLRVQQLVQDLKKLTCQVATLNNNGEEASTEGTCCPVNWVEHQDSCYWFSHSGMSWAEAEKYCQLKNAHLVVINSREEQNFVQKYLGSAYTWMGLSDPEGAWKWVDGTDYATGFQNWKPGQPDDWQGHGLGGGEDCAHFHPDGRWNDDVCQRPYHWVCEAGLGQTSQESH,glycan array binding signal (z-score),[1],4.33
same,glycan array binding signal (z-score),[2],4.06
same,glycan array binding signal (z-score),[3],1.11
same,glycan array binding signal (z-score),[4],-0.367
same,glycan array binding signal (z-score),[5],-0.37
same,glycan array binding signal (z-score),[6],0.194
same,glycan array binding signal (z-score),[7],-0.283
same,glycan array binding signal (z-score),[8],0.512
same,glycan array binding signal (z-score),[9],-0.411
same,glycan array binding signal (z-score),[10],-0.439
same,glycan array binding signal (z-score),[11],3.71
same,glycan array binding signal (z-score),[12],-0.074
same,glycan array binding signal (z-score),[13],-0.348
same,glycan array binding signal (z-score),[14],-0.319
same,glycan array binding signal (z-score),[15],6.64
same,glycan array binding signal (z-score),[16],-0.164
same,glycan array binding signal (z-score),[17],-0.553
same,glycan array binding signal (z-score),[18],3
same,glycan array binding signal (z-score),[19],-0.019
same,glycan array binding signal (z-score),[20],-0.418
same,glycan array binding signal (z-score),[21],-0.223
same,glycan array binding signal (z-score),[22],0.432
same,glycan array binding signal (z-score),[23],-0.362
same,glycan array binding signal (z-score),[24],-0.328
same,glycan array binding signal (z-score),[25],0.544
same,glycan array binding signal (z-score),[26],-0.017
same,glycan array binding signal (z-score),[27],-0.146
same,glycan array binding signal (z-score),[28],-0.204
